Here are results for 30 compounds from PubChem BioAssay (EPA / NIEHS).

Records with an inconclusive call do not appear. The source holds several records for some structures; these can differ, active in one and inactive in another. Active and inactive are the calls of the source. How the source made its calls: active means hit-call score of the fitted dose curve at least 0.9, where 1 is the maximum; inconclusive means response in the unintended direction; inactive means score below 0.9.

Chain of Estrogen-related receptor gamma (Homo sapiens) (P62508 whole entry, looked up, the tested form may be a part): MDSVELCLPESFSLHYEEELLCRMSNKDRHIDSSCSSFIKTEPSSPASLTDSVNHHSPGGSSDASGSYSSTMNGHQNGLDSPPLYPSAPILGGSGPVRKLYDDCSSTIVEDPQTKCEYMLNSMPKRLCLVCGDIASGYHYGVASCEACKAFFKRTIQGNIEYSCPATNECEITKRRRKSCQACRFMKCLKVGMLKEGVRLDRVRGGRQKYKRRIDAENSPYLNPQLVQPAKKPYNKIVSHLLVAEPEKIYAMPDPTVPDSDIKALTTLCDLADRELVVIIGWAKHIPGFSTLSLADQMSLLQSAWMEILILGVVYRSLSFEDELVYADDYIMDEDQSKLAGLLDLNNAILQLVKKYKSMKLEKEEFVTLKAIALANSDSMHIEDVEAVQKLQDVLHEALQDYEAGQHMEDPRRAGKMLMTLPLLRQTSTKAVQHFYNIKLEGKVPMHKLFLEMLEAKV
Chain of Bile acid receptor (Homo sapiens) (Q96RI1 whole entry, looked up, the tested form may be a part): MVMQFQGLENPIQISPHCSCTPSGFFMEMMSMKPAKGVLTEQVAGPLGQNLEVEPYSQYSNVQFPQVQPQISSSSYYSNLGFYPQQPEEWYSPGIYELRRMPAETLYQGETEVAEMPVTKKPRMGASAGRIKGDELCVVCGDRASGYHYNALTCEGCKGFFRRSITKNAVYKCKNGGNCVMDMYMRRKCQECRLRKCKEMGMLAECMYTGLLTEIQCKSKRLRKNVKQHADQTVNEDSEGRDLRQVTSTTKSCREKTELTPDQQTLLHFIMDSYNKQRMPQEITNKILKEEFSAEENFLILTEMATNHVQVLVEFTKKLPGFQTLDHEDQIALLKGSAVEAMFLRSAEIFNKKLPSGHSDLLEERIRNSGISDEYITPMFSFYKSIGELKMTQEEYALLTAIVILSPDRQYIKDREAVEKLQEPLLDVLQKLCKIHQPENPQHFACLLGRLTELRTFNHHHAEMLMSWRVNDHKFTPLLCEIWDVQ

In the first assay the target is Estrogen-related receptor gamma (Homo sapiens) (UniProt P62508). Put plainly: ATG_ERRg_TRANS: Attagene TRANS-FACTORIAL HepG2 Assay for human Estrogen-Related Receptor gamma (ERRg) (AID 2282977).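 Further: hits increase reporter signal over DMSO so potencies reflect activators.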 The following applies: HepG2 Attagene TRANS reporter, ERRg transactivation. A digest of the protocol:
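Exogenous NR-Gal4 chimera activity measured as reporter transcript induction after 24 h in transiently transfected HepG2 cells. RNA reverse-transcribed, PCR-amplified, 6-FAM-labelled and resolved by capillary electrophoresis; increase over DMSO baseline.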
In the case of `Cc1nn(C)c(Oc2ccccc2)c1C=NOCc1ccc(C(=O)OC(C)(C)C)cc1`, the compound was called inactive.

On to `COc1nc(C)nc(NC(=O)NS(=O)(=O)c2ccccc2OCCCl)n1`, for which the compound was called inactive.

As to `CC(C)(c1ccc(O)cc1)c1ccc(O)cc1`, the call was inactive.

Take `CCOC(=O)NCCOc1ccc(Oc2ccccc2)cc1`: the compound was called inactive.

Regarding `COC(=O)c1cccc(C)c1S(=O)(=O)NC(=O)Nc1nc(OCC(F)(F)F)nc(N(C)C)n1`, the compound was called inactive.

Turning to `CCCN(CCC)c1c([N+](=O)[O-])cc(C(F)(F)F)c(N)c1[N+](=O)[O-]`, the compound was called inactive.

Turning to `CCN(CC)C(=O)c1cccc(C)c1`, the call was inactive.

Regarding `COC(=O)c1c(Cl)nn(C)c1S(=O)(=O)NC(=O)Nc1nc(OC)cc(OC)n1`, the result was inactive.

For the compound `CCOC(=O)C(C)Oc1ccc(Oc2nc3ccc(Cl)cc3o2)cc1` (stereo not given), the call was inactive.

With `c1ccc(Nc2ccccc2)cc1`, the result was inactive.

Regarding `CCC(C)OC(=O)N1CCCCC1CCO` (stereo not given), the compound was called inactive.

For `COC(=O)c1ccc(CNS(C)(=O)=O)cc1S(=O)(=O)NC(=O)Nc1nc(OC)cc(OC)n1`, the call was inactive.

Take `CCSC(=O)N(CC(C)C)CC(C)C`: the call was inactive.

As to `OB(O)O`, the outcome was inactive.

Turning to `CCN(Cc1c(F)cccc1Cl)c1c([N+](=O)[O-])cc(C(F)(F)F)cc1[N+](=O)[O-]`, the call was inactive.

Consider `C[C@]12CC[C@@H]3c4ccc(O)cc4C[C@@H](CCCCCCCCCS(=O)CCCC(F)(F)C(F)(F)F)[C@H]3[C@@H]1CC[C@@H]2O` (stereo not given in full), for which the call was inactive.

For the compound `CN(C)C(=O)Nc1ccc(Cl)c(Cl)c1`, the outcome was inactive.

The target of the next assay is Glucocorticoid receptor (Homo sapiens) (UniProt P04150). Kind of assay: ATG_GR_TRANS: Attagene TRANS-FACTORIAL HepG2 Assay for human Glucocorticoid Receptor (GR) (AID 2282978).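 Further: activators score as hits since higher reporter transcript over DMSO is fitted.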 The conditions noted are these: HepG2 Attagene TRANS GR reporter, mRNA transcription. The method, boiled down: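 Measurement of GAL4-UAS-driven reporter mRNA in human HepG2 liver cells 24 h post-dosing, using RT-PCR with fluorescent labelling and capillary electrophoresis; the transfected constructs report exogenous NR-GAL4 chimera activity, fitted upward against DMSO.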
Chain of Glucocorticoid receptor (Homo sapiens) (P04150 whole entry, looked up, the tested form may be a part): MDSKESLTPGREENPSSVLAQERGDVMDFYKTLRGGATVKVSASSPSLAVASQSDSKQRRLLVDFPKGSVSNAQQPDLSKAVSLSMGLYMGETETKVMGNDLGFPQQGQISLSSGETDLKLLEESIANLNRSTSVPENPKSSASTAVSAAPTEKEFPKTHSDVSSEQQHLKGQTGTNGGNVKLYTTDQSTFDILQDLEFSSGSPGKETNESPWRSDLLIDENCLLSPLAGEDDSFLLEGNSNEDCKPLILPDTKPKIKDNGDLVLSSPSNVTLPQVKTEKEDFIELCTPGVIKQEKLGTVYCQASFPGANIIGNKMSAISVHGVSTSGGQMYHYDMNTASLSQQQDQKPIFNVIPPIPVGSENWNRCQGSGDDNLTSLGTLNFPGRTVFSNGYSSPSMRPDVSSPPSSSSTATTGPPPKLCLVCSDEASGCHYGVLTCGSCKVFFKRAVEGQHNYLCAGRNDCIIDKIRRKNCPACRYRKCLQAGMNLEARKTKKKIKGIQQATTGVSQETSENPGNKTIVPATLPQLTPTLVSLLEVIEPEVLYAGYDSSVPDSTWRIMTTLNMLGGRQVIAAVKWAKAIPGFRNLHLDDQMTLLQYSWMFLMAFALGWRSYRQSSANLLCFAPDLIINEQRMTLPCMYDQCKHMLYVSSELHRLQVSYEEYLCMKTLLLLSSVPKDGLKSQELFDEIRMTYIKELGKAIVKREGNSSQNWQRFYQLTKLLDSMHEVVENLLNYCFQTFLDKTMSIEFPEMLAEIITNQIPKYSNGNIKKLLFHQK
With `COc1nc(C)nc(NC(=O)NS(=O)(=O)c2ccccc2OCCCl)n1`, the call was inactive.

For `Oc1ccc(C(c2ccc(O)cc2)C(Cl)(Cl)Cl)cc1`, the compound was classed as inactive.

On to `S=C([S-])NCCNC(=S)[S-].[Mn+2]`, for which the call was inactive.

Turning to `COC(=O)c1cccc(C)c1S(=O)(=O)NC(=O)Nc1nc(OCC(F)(F)F)nc(N(C)C)n1`, the compound was classed as inactive.

With `N#CSCSc1nc2ccccc2s1`, the compound was classed as inactive.

For the compound `CCN(CC)C(=O)c1cccc(C)c1`, the outcome was inactive.

In the case of `CCCOC(=O)c1ccc(C(=O)OCCC)nc1`, the call was inactive.

In the case of `COC(=O)c1c(Cl)nn(C)c1S(=O)(=O)NC(=O)Nc1nc(OC)cc(OC)n1`, the compound was classed as inactive.

As for `CCOC(=O)C(C)Oc1ccc(Oc2nc3ccc(Cl)cc3o2)cc1` (stereo not given), the result was inactive.

For `CCCN(CCC)C(=O)SCC`, the call was inactive.

On to `C[C@]12C[C@H](O)[C@H]3[C@@H](CCC4=CC(=O)CC[C@@]43C)[C@@H]1CC[C@@H]2C(=O)CO`, for which the AC50 was 129 nM (active) [middle of 4 runs].

As to `COC(=O)c1ccc(CNS(C)(=O)=O)cc1S(=O)(=O)NC(=O)Nc1nc(OC)cc(OC)n1`, the compound was classed as inactive.

As for `O=C(c1ccc(O)cc1O)c1ccc(O)cc1O`, the compound was classed as inactive.

Regarding `CCSC(=O)N(CC(C)C)CC(C)C`, the outcome was inactive.

In the case of `C#CCOC(=O)[C@@H](C)Oc1ccc(Oc2ncc(Cl)cc2F)cc1`, the result was inactive.

Consider `CC(C)CCCCCCc1ccc(O)cc1`, for which the AC50 is 42.2 µM (active) and the compound was classed as inactive.

`OB(O)O`: the compound was classed as inactive.

`CCOC(=O)c1ccc(O)cc1`: the outcome was inactive.

Consider `C[C@]12CC[C@@H]3c4ccc(O)cc4C[C@@H](CCCCCCCCCS(=O)CCCC(F)(F)C(F)(F)F)[C@H]3[C@@H]1CC[C@@H]2O` (stereo not given in full), for which the outcome was inactive.

On to `CN(C)C(=O)Nc1ccc(Cl)c(Cl)c1`, for which the result was inactive.

As for `COC(=O)CSc1cc(N=c2sc(=O)n3n2CCCC3)c(F)cc1Cl`, the outcome was inactive.

Take `O=C(c1ccccc1)C1CCCCC1`: the compound was classed as inactive.

As to `CCCCOC(=O)[C@@H](C)Oc1ccc(Oc2ccc(C(F)(F)F)cn2)cc1`, the compound was classed as inactive.

A further assay has as its target Bile acid receptor (Homo sapiens) (UniProt Q96RI1). Put plainly: ATG_FXR_TRANS: Attagene TRANS-FACTORIAL HepG2 Assay for Farnesoid X Receptor (FXR) (AID 2282979).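 Further: hits raise reporter mRNA above DMSO so AC50 marks FXR activation.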 The following applies: HepG2 Attagene TRANS FXR-GAL4 reporter transcription. A digest of the protocol: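 Transient transfection of HepG2 with multiplexed GAL4-UAS reporter units; exogenous FXR-GAL4 chimera. Dose 24 h → TriZol RNA → oligo(dT) RT → PCR, 6-FAM primer extension, HpaI cut → CE. Gain vs DMSO.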
Regarding `COc1nc(C)nc(NC(=O)NS(=O)(=O)c2ccccc2OCCCl)n1`, the call was inactive.

As for `Oc1ccc(C(c2ccc(O)cc2)C(Cl)(Cl)Cl)cc1`, the compound was called inactive.

On to `CCOC(=O)NCCOc1ccc(Oc2ccccc2)cc1`, for which the result was inactive.

Consider `CCN(CC)C(=O)c1cccc(C)c1`, for which the compound was classed as inactive.

For the compound `CCCOC(=O)c1ccc(C(=O)OCCC)nc1`, the compound was called inactive.

In the case of `COC(=O)c1c(Cl)nn(C)c1S(=O)(=O)NC(=O)Nc1nc(OC)cc(OC)n1`, the call was inactive.

With `C[C@]12C[C@H](O)[C@H]3[C@@H](CCC4=CC(=O)CC[C@@]43C)[C@@H]1CC[C@@H]2C(=O)CO`, the outcome was inactive.

Turning to `O=C(c1ccc(O)cc1O)c1ccc(O)cc1O`, the result was inactive.

Regarding `CC(C)CCCCCCc1ccc(O)cc1`, the half-maximal activity concentration (AC50) is 19.2 µM (active) and the call was inactive.

For the compound `OB(O)O`, the compound was called inactive.

In the case of `CCOC(=O)c1ccc(O)cc1`, the compound was classed as inactive.

Take `C[C@]12CC[C@@H]3c4ccc(O)cc4C[C@@H](CCCCCCCCCS(=O)CCCC(F)(F)C(F)(F)F)[C@H]3[C@@H]1CC[C@@H]2O` (stereo not given in full): the compound was classed as inactive.

On to `COC(=O)CSc1cc(N=c2sc(=O)n3n2CCCC3)c(F)cc1Cl`, for which the compound was classed as inactive.

Consider `O=C(c1ccccc1)C1CCCCC1`, for which the outcome was inactive.

Consider `CCCCOC(=O)[C@@H](C)Oc1ccc(Oc2ccc(C(F)(F)F)cn2)cc1`, for which the compound was classed as inactive.

The next assay deals with Oxysterols receptor LXR-alpha (Homo sapiens) (UniProt Q13133). Kind of assay: ATG_LXRa_TRANS: Attagene TRANS-FACTORIAL HepG2 Assay for human Liver X Receptor alpha (LXRa) (AID 2282980). The conditions noted are these: HepG2 Attagene TRANS reporter, LXRa transactivation. The method, boiled down: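 Transfect HepG2 with GAL4-UAS multiplex reporter constructs (TRANS format, chimeric receptor-GAL4); treat 24 h; extract RNA, reverse-transcribe, PCR-amplify, FAM-label, HpaI-digest; resolve fragments by capillary electrophoresis. Upward response vs DMSO.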
Chain of Oxysterols receptor LXR-alpha (Homo sapiens) (Q13133 whole entry, looked up, the tested form may be a part): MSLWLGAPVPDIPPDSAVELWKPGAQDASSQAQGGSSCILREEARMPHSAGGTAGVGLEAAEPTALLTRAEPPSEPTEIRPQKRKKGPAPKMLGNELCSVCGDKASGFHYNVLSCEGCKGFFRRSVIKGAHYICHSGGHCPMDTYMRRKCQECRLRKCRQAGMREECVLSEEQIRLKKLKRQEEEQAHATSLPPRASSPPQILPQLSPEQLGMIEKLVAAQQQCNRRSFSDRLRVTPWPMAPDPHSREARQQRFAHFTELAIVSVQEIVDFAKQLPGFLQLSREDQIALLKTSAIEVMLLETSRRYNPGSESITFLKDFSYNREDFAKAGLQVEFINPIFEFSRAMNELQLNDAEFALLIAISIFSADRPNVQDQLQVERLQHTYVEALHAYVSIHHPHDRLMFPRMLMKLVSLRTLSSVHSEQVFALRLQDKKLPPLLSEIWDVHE
On to `Cc1nn(C)c(Oc2ccccc2)c1C=NOCc1ccc(C(=O)OC(C)(C)C)cc1`, for which the concentration at half-maximal activity (AC50) is 1.31 µM (active).

For `COc1nc(C)nc(NC(=O)NS(=O)(=O)c2ccccc2OCCCl)n1`, the concentration at half-maximal activity (AC50) was 17.1 µM (active).

For `CC(C)(c1ccc(O)cc1)c1ccc(O)cc1`, the outcome was inactive.

With `Oc1ccc(C(c2ccc(O)cc2)C(Cl)(Cl)Cl)cc1`, the result was inactive.

Regarding `CCOC(=O)NCCOc1ccc(Oc2ccccc2)cc1`, the compound was called inactive.

As to `S=C([S-])NCCNC(=S)[S-].[Mn+2]`, the result was inactive.

Take `COC(=O)c1cccc(C)c1S(=O)(=O)NC(=O)Nc1nc(OCC(F)(F)F)nc(N(C)C)n1`: the call was inactive.

Regarding `N#CSCSc1nc2ccccc2s1`, the outcome was inactive.

Consider `CCCN(CCC)c1c([N+](=O)[O-])cc(C(F)(F)F)c(N)c1[N+](=O)[O-]`, for which the compound was called inactive.

Regarding `CCN(CC)C(=O)c1cccc(C)c1`, the compound was called inactive.

Regarding `CCCOC(=O)c1ccc(C(=O)OCCC)nc1`, the compound was called inactive.

Turning to `COC(=O)c1c(Cl)nn(C)c1S(=O)(=O)NC(=O)Nc1nc(OC)cc(OC)n1`, the outcome was inactive.

As to `CCOC(=O)C(C)Oc1ccc(Oc2nc3ccc(Cl)cc3o2)cc1` (stereo not given), the result was inactive.

On to `c1ccc(Nc2ccccc2)cc1`, for which the compound was classed as inactive.

With `CCC(C)OC(=O)N1CCCCC1CCO` (stereo not given), the result was inactive.

Regarding `CCCN(CCC)C(=O)SCC`, the result was inactive.

In the case of `C[C@]12C[C@H](O)[C@H]3[C@@H](CCC4=CC(=O)CC[C@@]43C)[C@@H]1CC[C@@H]2C(=O)CO`, the compound was called inactive.

As for `COC(=O)c1ccc(CNS(C)(=O)=O)cc1S(=O)(=O)NC(=O)Nc1nc(OC)cc(OC)n1`, the compound was classed as inactive.

For `O=C(c1ccc(O)cc1O)c1ccc(O)cc1O`, the call was inactive.

As to `C#CCOC(=O)[C@@H](C)Oc1ccc(Oc2ncc(Cl)cc2F)cc1`, the compound was called inactive.

`CC(C)CCCCCCc1ccc(O)cc1`: the half-maximal activity concentration (AC50) is 11.1 µM (active) and the result was inactive.

`OB(O)O`: the compound was called inactive.

On to `C[C@]12CC[C@@H]3c4ccc(O)cc4C[C@@H](CCCCCCCCCS(=O)CCCC(F)(F)C(F)(F)F)[C@H]3[C@@H]1CC[C@@H]2O` (stereo not given in full), for which the result was inactive.

In the case of `CN(C)C(=O)Nc1ccc(Cl)c(Cl)c1`, the compound was called inactive.

In the case of `COC(=O)CSc1cc(N=c2sc(=O)n3n2CCCC3)c(F)cc1Cl`, the outcome was inactive.

In the case of `O=C(c1ccccc1)C1CCCCC1`, the result was inactive.

As to `CCCCOC(=O)[C@@H](C)Oc1ccc(Oc2ccc(C(F)(F)F)cn2)cc1`, the result was inactive.

Broadly, the AC50 is the midpoint of the concentration-response curve, whichever way the signal moves.
